Source: PubChem BioAssay AID624415 (National Center for Advancing Translational Sciences (NCATS), 2012)
Among all 390,000 compounds or so, about 60 (0.02%) were called active. Cut-off read from the data, not from the text of the source: active = activity change below about -50%; inconclusive = between about -30% and that limit; inactive = weaker than that. The list comes from a sample in which actives are over-represented; it also holds similar structures and randomly drawn compounds.

Molecular target: Mucolipin-1 (Homo sapiens) (UniProt Q9GZU1)
Assay: qHTS for Inhibitors of the Human Mucolipin Transient Receptor Potential 1 (TRPML1);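 note: stimulus is agonist 54-4 at its EC80 concentration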
Conditions: TRPML1-inducible cells, Ca2+ dye fluorescence, FDSS; active compounds read low; inhibition of EC80 agonist-evoked calcium signal
Method in brief: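 TRPML1-DL cells, Tet-induced overnight (~16 h, 37 °C) at 1,500 cells/well, were loaded with Ca8 no-wash dye plus quencher for 45-90 min at room temperature. Compounds were pinned during FDSS kinetic reading; agonist 54-4 at EC80 (4 uM final) then added.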
% is set by controls: 0 for no effect and ±100 for the full control effect.

Sequence of Mucolipin-1 (Homo sapiens) (Q9GZU1 whole entry, looked up): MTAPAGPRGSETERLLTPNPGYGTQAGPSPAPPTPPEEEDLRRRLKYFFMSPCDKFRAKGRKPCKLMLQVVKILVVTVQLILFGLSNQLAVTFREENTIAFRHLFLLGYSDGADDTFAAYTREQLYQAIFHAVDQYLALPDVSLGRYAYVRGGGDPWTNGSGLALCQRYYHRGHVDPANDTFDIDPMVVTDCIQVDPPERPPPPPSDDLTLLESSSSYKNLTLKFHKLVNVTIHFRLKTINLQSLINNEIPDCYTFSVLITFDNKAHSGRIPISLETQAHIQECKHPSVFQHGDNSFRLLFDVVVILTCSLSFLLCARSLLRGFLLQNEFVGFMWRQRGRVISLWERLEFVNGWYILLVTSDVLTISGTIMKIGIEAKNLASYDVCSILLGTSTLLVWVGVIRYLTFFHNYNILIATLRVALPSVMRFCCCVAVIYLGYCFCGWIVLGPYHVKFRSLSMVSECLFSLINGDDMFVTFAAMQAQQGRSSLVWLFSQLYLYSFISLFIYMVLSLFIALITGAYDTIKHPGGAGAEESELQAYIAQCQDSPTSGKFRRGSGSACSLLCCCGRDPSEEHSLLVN

Activity change, negative = inhibition, inactive:
Cn1c(=O)c(=O)n(C)c2cc(NC(=O)c3ccccc3Br)ccc21 18.3%
Cc1ccc(C)c(Cn2c(CCCNC(=O)C3CCCCC3)nc3ccccc32)c1 22.7%
C=C1CCN(C(CC(C)C)C(=O)NCc2cc(OC)c(OC)c(OC)c2)S(=O)(=O)c2ccccc21 (stereo unspecified) 6.7%
COc1ccc(C2=NC3(CCCCC3)N(CC(=O)Nc3ccc(C(C)C)cc3)C2=O)cc1 8.59%
COc1ccc(CNC(=O)c2cc3c(=O)[nH]c4ccccc4c3s2)cc1 -6.35%
Cc1cc(OCC(=O)NCC2(N(C)C)CCCCC2)cc(C)c1Cl -7.81%
Cc1c(NS(=O)(=O)c2ccc(Cl)cc2)c(=O)n(-c2ccccc2)n1C -2.41%
COc1ccc(S(=O)(=O)n2nc(C)c(S(=O)(=O)N3CCCCCC3)c2C)cc1 -9.9%
Cn1nnnc1SCCCNCc1ccc(Cl)cc1 25.2%
Cc1ccc2ncc(C(=O)Nc3ccc(OC(F)(F)F)cc3)c(=O)n2c1 4.29%
CC(=O)N1CCCc2cc(S(=O)(=O)Nc3ccc(Cl)cc3F)ccc21 0.189%
Cc1cccc(C(=O)N2c3nc(-c4ccco4)nn3C3(CCCCC3)[C@@H]3CCCC[C@@H]32)c1 -0.973%
Cc1ccc(SCC(CC(C)C)N2CCN(CCc3ccccc3)CCC2=O)cc1 (stereo unspecified) 35%
COc1cc(OC)cc(C(=O)Nc2c(C(=O)Nc3ccc(F)cc3)oc3ccccc23)c1 -0.263%
CC1CN(C(=O)N2CCC(C(=O)NCc3ccco3)CC2)c2cc(Cl)ccc2O1 (stereo unspecified) 31.2%
COc1ccc(NC(=O)CSc2nc3ccccc3n2CC(=O)N2CCCCC2C)cc1 (stereo unspecified) 9.59%
CCc1ccc2ncc3c(-c4ccc(C)cc4)nn(CC(=O)NCc4ccccc4)c3c2c1 1.33%
Cc1ccc(NC(=O)Cc2ccc(NC(=O)N3CCCCc4ccccc43)cc2)cc1 8.17%
Cc1ccc(Cl)cc1N(C)C(=O)Cn1nc(Cc2cccnc2)c2ccccc2c1=O -7.38%
CC(=O)Nc1ccc2nc(SCCOc3cc(C)cc(C)c3)sc2c1 -12.9%
COc1cc(OC)c2c(c1C(CCN1CCCCC1)c1ccc(N(C)C)cc1)OC(=O)CC2c1ccc(N(C)C)cc1 (stereo unspecified) -9.58%
Cc1cccc(NC(=O)CN(c2ccc(C(C)C)cc2)S(=O)(=O)c2c(C)nn(C)c2C)c1C 3.79%
COc1ccc(Cl)cc1NC(=O)Cn1c(=O)c2ccccc2n2nncc12 11.3%
C=C1CCN(Cc2ccc(OC)cc2)S(=O)(=O)c2ccccc21 57%
COc1cccc(CNC(=O)c2ccc3c(c2)N(Cc2ccc(C(F)(F)F)cc2)C(=O)c2ccccc2S3)c1OC 37.3%
O=C(Nc1ccc2nc(SCC(=O)N3CCCc4ccccc43)sc2c1)c1ccc(F)cc1 -5.54%
COc1cccc(NC(=O)c2csnn2)c1 -5.21%
CN1CCN(C2(CNC(=O)COc3ccc(C(C)(C)C)cc3)CCCCC2)CC1 16.1%
CCOC(=O)c1ccc(NC(=O)C2CC(=O)N(c3ccc(C(C)C)cc3)C2)cc1 (stereo unspecified) -2.44%
Cn1c(=O)c2c(nc(SCC(=O)Nc3ccc(F)cc3)n2Cc2ccc(Cl)cc2)n(C)c1=O 3.84%
Cc1ccc(C)c(Oc2c(C(F)(F)F)oc3c(CN4CCN(C)CC4)c(O)ccc3c2=O)c1 11.9%
CCN(CC)CCNC(=O)CN1N=C(c2ccc(OC)cc2)CCC1=O -7.95%
Cc1ccc(C)c(N2C(=O)N(Cc3c(F)cccc3Cl)c3ccccc3S2(=O)=O)c1 -2.54%
Cc1cccc(N2CCN(C(=O)c3cnc(N4CCCC4)nc3C)CC2)c1C 12.6%
COc1ccc(Br)cc1C1CC(=O)Nc2c1c(C)nn2-c1nc(C)cc(C)n1 (stereo unspecified) -2.53%
O=C(Nc1ccc(Br)cc1)c1cc2nc(-c3ccccc3)cc(-c3ccccc3)n2n1 63.6%
Cc1ccc(Cl)cc1NC(=O)CSc1nccn1C 0.294%
C=COC(=O)N1CCN(/[N+]([O-])=N/Oc2ccc([N+](=O)[O-])cc2[N+](=O)[O-])CC1 5.96%
COc1ccc(N2CCN(C(=O)C3CCCN(C(=O)c4cc5sccc5n4C)C3)CC2)cc1 (stereo unspecified) -10.9%
CC(C)c1ccc(NC(=O)c2ccc3c(O)c(S(=O)(=O)c4ccccc4)c(=O)[nH]c3c2)cc1 8.74%
O=C(Nc1nc2c(s1)CCCC2)c1ccccc1F 7.29%
Cc1cccc(C(=O)Nc2ccc(-c3nc4ncccc4o3)cc2C)c1 -6.3%
Cc1ccc(CNC(=O)C2(C(F)(F)F)C/C(=C\CCO)CCCO2)o1 (stereo unspecified) -4.32%
O=C(CSCc1cnn(-c2ccccc2)c1-n1cccc1)NCc1ccccc1Br 2.1%
COc1ccc(C2CC(O)(c3ccccc3)Oc3cc(C)cc(C)c32)cc1 (stereo unspecified) 9.65%
COc1ccc2ncc3c(-c4ccc(C)c(C)c4)nn(CC(=O)NC4CCCC4)c3c2c1 6.38%
Cn1cc(S(=O)(=O)N2CCCCCC2)cc1C(=O)N1CCN(c2ccc(F)cc2)CC1 -18.5%
COc1ccc(NC(=O)NC(C)c2c(-n3cccc3)sc(C)c2C)cc1OC (stereo unspecified) 12.5%
COc1cccc(Cn2c(SCc3ccc(C(=O)N4CCCCC4)cc3)nc3ccncc32)c1 17.2%
CCOc1ccc(CCNC(=O)c2cc3c(=O)n(C)c4ccccc4c3n2C)cc1 -10.6%
CCNS(=O)(=O)c1cc(-c2nnc(Nc3cccc(C(F)(F)F)c3)c3ccccc23)ccc1C -9.21%
O=C(CS(=O)(=O)c1cccc2nsnc12)N1CCN(c2cccc(Cl)c2)CC1 -7.54%
Cc1ccc(C)c(N2CCN(C(=O)C3CCC(CNS(=O)(=O)c4cccs4)CC3)CC2)c1 (stereo unspecified) 13.9%
CSc1nc(=O)c2c(n1C)NC(=O)CC2c1ccccc1OC(C)C (stereo unspecified) -8.74%
Cc1ccc2cccc(NC(=O)C(C)Oc3ccc(C)c(C)c3)c2n1 (stereo unspecified) -1.63%
COC(=O)c1ccc(-c2nc3cc(NC(C)=O)ccc3o2)cc1 12.1%
COc1ccc(C2/C=C\CN(C(=O)c3ccc(C)cc3)C(Cc3ccccc3)C(=O)N2Cc2ccc(F)cc2)cc1 (stereo unspecified) -1.58%
CCCS(=O)(=O)c1c(Nc2ccccc2C)sc(C(=O)c2ccccc2)c1N 6.08%
COc1ccc(Cl)cc1S(=O)(=O)Nc1cccc(C(=O)O)c1 -0.499%
O=C(NCCC1=CCCCC1)c1ccc2c(c1)N(Cc1ccccc1F)C(=O)c1ccccc1S2(=O)=O 3.43%
Cc1cccc(Cn2c(=O)n(CCC(=O)NCCc3ccc(Cl)cc3)c(=O)c3sccc32)c1 -20.1%
Cc1ccc(CN(C(=O)c2ccccc2[N+](=O)[O-])c2ccccn2)cc1 3.72%
CNC(=O)[C@]1(C(F)(F)F)C[C@H](CCc2ccccc2)CCCO1 7.15%
Cc1cc(F)ccc1NC1(c2ccccc2)C(=O)c2ccccc2C1=O 2.11%
Cc1cccc2c1-c1sc(C(=O)Nc3ccc(F)cc3F)cc1CO2 18.7%
CCc1nn(CC(=O)N2CCN(c3cccc(C(F)(F)F)c3)CC2)c(=O)c2cc3occc3n12 2.52%
COc1ccccc1-n1c(-c2ccc(C)cc2)cn2c3c(=O)n(C)c(=O)n(C)c3nc12 -8.58%
COc1cccc(CNC(=O)CCc2nc(-c3ccc(C)cc3)no2)c1 15.3%
COc1c(Cl)cc(C(=O)N(Cc2ccccc2F)C2CCS(=O)(=O)C2)cc1Cl (stereo unspecified) -13.9%
COc1cccc(-c2nnc(SCC(=O)N3CCC(C)CC3)o2)c1 0.454%
CCCCNC(=O)CSc1nc2cc3c(cc2c(=O)n1CCCCCC(=O)NCc1ccc2c(c1)OCO2)OCO3 22.7%
